High-throughput results (PubChem)
Tgondii IFNg: T. gondii growth inhibition with IFN-gamma, primary screen, cell-based | hit rate 3.8% among 69,000 | Toxoplasma gondii growth in IFN-gamma-treated host cells; active compounds read low | activity change, negative = inhibition, % (concentration not given with the values); in the data active = activity change below about -70%, passing the limit was not always enough;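 also: host cells are HeLa cells infected with Toxoplasma gondii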
Starred values were filed as active, the others as inactive; i = inactive. The entries come from a sample that favours hits as a whole.

SMILES	Tgondii IFNg
Cc1ccc(-c2nnn(CC(=O)Nc3ccc(N4CCCS4(=O)=O)cc3)n2)cc1	5
COc1ccccc1Nc1nc(-c2nnc(-c3ccccc3)o2)nc2ccccc12	-92*
CN1C(=O)CCC12CCCN(C(=O)NCc1ccccc1)CC2 (stereo not given)	-5
Cc1cccc(-c2nc(C)c(CCNS(=O)(=O)c3ccccc3F)s2)c1	i
Cc1nc(-c2ccccc2)sc1C(=O)N1CCCc2ccccc21	-29
CC(C)CCNc1nc(-c2ccc(Cl)cc2)nc2ccccc12	-93
COc1ccc(Oc2cccc(F)c2CNC(=O)c2ccc(OC)cc2)cc1	-88*
Cc1cnc2c(C(=O)N3CCC(CC(=O)N(C)C)CC3)cnn2c1	-20
CCn1cnc(NC(=O)N(C)Cc2cccc3ncccc23)n1	-1
CCN(CC)c1ncnc2c1cnn2CC(=O)Nc1cccc(F)c1	-75*
COCCN1C(=O)CCc2cc(NS(=O)(=O)c3ccc(OC)c(Cl)c3)ccc21	-5
Cc1c(CN(C)Cc2cccc(C(C)(C)C)c2O)cnn1C	-93*
COC(=O)c1cc2n(n1)CCN(C(=O)c1cccc(-c3cn[nH]c3)c1)C2	-57
COc1ccccc1-c1cc(NC(=O)c2cccc(Cn3ccnc3C)c2)n(C)n1	-7
COc1ccc(OC)c(CN(C(=O)c2ccc(C)cc2)C2(C(=O)NCc3ccccc3)CCN(C(C)=O)CC2)c1	-4
O=c1ccc2cc(S(=O)(=O)N(CCCN3CCOCC3)Cc3ccco3)ccc2[nH]1	53
O=c1oc2ccc(Br)cc2cc1-c1nc(-c2ccccc2Cl)c2cc(Cl)ccc2n1	-27
Cc1cccc(NC(=O)C(=O)NCCc2csc(-c3ccc(Cl)cc3)n2)c1	-27
Cc1cc(=O)oc2cc(CN(C)C(C)c3ccccn3)ccc12 (stereo not given)	-7
COc1ccc(Nc2cc(C)nc3ccc(C)cc23)cc1	-97*
Cn1c(-c2ccccc2)cnc1SCC(=O)Nc1ccc(Cl)cc1	7
CCCn1nccc1C(=O)Nc1c(C)cnn1C(CC)CC	-35
CSc1ccc(C2c3[nH]c4ccccc4c3CCN2C(=O)c2ccc3c(c2)OCO3)cc1 (stereo not given)	209
CC(=O)N1CC2(CCN(C(=O)[C@@H](N)CC(C)C)CC2)CC1C(=O)O (stereo not given in full)	0
COc1ccccc1Nc1nc(-c2nnc(-c3cccc(C)c3)o2)nc2ccccc12	-86*
SMILES	Tgondii IFNg
CC(=O)Nc1ncc(S(=O)(=O)NCc2ccc3[nH]c(C)c(C)c3c2)s1	10
COc1ccc(C(=O)NCCc2csc(-c3ccc(F)cc3)n2)c(OC)c1	-97*
Cn1ccc(-c2cc(C(=O)NCCc3cccnc3)c3ccccn23)n1	4
O=C(COc1cccnc1)N1CCOC(c2ccc(Cl)c(Cl)c2)C1 (stereo not given)	-53
CN1C(=O)c2cc(NC(=O)c3ccc4c(c3)OCO4)ccc2OC[C@H]2O[C@@H](CC(=O)O)CC[C@@H]21	7
Cc1nccn1-c1ccccc1CNC1CCC2(CCNCC2)CC1	3
CC(C)C(=O)NCCc1csc(-c2ccc(Cl)cc2)n1	42
O=C1C(Cl)=C(NCCN2CCOCC2)C(=O)c2ncccc21	-80*
CCCS(=O)(=O)N1CCC2C1CCC(=O)N2c1cnn(C)c1 (stereo not given)	-36
COc1cc(NC(C)CCCN)c2ncccc2c1 (stereo not given)	28
C[C@H]1CN([C@@H](C)CO)S(=O)(=O)c2ccc(C#CCC3CCCC3)cc2O[C@@H]1CN(C)C(=O)c1cnccn1	-53
CC(=O)N1CCCC1c1csc(Nc2cnccn2)n1 (stereo not given)	15
CCc1ccccc1-c1ccc2cc[nH]c(=O)c2c1	2
COc1ccc(-c2nc(C)c(CCNS(=O)(=O)c3ccc(C)cc3)s2)cc1OC	i
CCN(C)S(=O)(=O)NCCC1CN(Cc2ccco2)CCO1 (stereo not given)	6
Cc1nc2ncc(-c3cc(NCc4ccccn4)nc4[nH]ccc34)cc2[nH]1	-1
COc1ccc(S(=O)(=O)N2CCc3nc(-c4cccc(OC)c4)sc3C2)cc1	-9
OCC1(Cc2cccc(C(F)(F)F)c2)CCN(c2cnc3ccccc3n2)CC1	-12
Cc1ccc(NC(=O)N2CCC3(CC2)Nc2ccccc2-n2cccc23)cc1F	369
O=C(NCCc1csc(-c2ccc(F)cc2)n1)c1ccccc1F	-70
Cc1ccc(S(=O)(=O)N(C)C[C@@H]2Oc3cc(C#CC4CCCC4)ccc3S(=O)(=O)N([C@@H](C)CO)C[C@@H]2C)cc1	-114*
CN(Cc1ccco1)[C@H]1CN(c2ncccn2)C2CCCOC21 (stereo not given in full)	1
Cc1nn(CC(=O)NCc2ccco2)c(=O)c2nc(-c3ccccc3)sc12	-28
CCN(Cc1cc(Cl)ccc1OC)C(=O)CN1CCOCC1	37
Cc1ccccc1-n1nc(C)c2c1CC(C)(C)CC2=O	-30
SMILES	Tgondii IFNg
Cc1nn(-c2ccc3ccccc3n2)c2c1C(=O)CC(C)(C)C2	-95*
Cc1cc(C)cc(NC(=O)CC(=O)NCc2ccccc2)c1	-86*
COc1ccccc1Cn1ncc2c1CCCC2NC(=O)c1cc(-c2cccs2)no1 (stereo not given)	-77*
Cn1ccnc1SCC(=O)Nc1ccccc1N1CCN(S(C)(=O)=O)CC1	41
COCC(=O)Nc1ccc2c(c1)OC[C@@H](C)N(C)C[C@@H](C)[C@@H](OC)CN(C)C2=O	-19
COCc1cnc2n1CCN(C(=O)COc1ccccc1C)C2C (stereo not given)	4
Cc1ccccc1-c1cccc(CC2(C(=O)N(C)C)CCN(C(=O)CC3C=CCC3)CC2)c1 (stereo not given)	3
Oc1cc(-c2cccc(Cl)c2)cc2c1OCCN(Cc1cscn1)C2	-23
O=C(c1nc2ccccc2s1)C1CCN(C(=O)c2cc(-c3cccs3)[nH]n2)CC1	-5
CCCC(=O)N1CCc2c([nH]c3ccccc23)C1c1ccc(OCC)cc1 (stereo not given)	-37
Cn1cc(C(CNC(=O)Nc2ccc(Br)cc2F)c2cccnc2)c2ccccc21 (stereo not given)	i
CN(C)C1CCN(Cc2ccc(C(=O)Nc3ccc4c(cnn4C)c3)cc2)C1 (stereo not given)	79
COCC1CC2(CCN(C(=O)COc3ccc(F)cc3)CC2)CO1 (stereo not given)	-5
CCn1c(-c2cc(NC(=O)c3cnccn3)n[nH]2)cc2ccccc21	78
CC(=O)Nc1ccc(C23CC4CC(CC(C4)C2)C3)c(C)c1	-57
CC(C)c1nccc(CN2CCN(S(=O)(=O)c3ccccc3)CC2)n1	4
